The values that follow come from PubChem BioAssay (NCI).

About 83,000 compounds went through this panel and 20% of them were active in at least one assay; those are over-represented in the sample as a whole.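 In brief: 96-well plates, 48 h treatment, single concentration, percent growth endpoint.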 Values without a mark were called inactive. Calls of active or inactive are those of the source. The calls were made as follows: active = growth percent below 10; inactive = the rest.

Holding throughout (test): NCI-60 one-dose screen, 48 h (100 = growth as untreated, 0 = no growth, -100 = all killed)
Conditions in all cases: 10 µM unless noted

For assay [1], the system named is SR leukemia.
Assay [2] deals with RPMI-8226 leukemia.
The test system of assay [3] is OVCAR-8 ovarian.
Assay [4] has as its system OVCAR-5 ovarian.
Assay [5] concerns OVCAR-4 ovarian.
The test system of assay [6] is SK-OV-3 ovarian.
The subject of assay [7] is IGROV1 ovarian.
For assay [8], the system named is OVCAR-3 ovarian.
In assay [9] the test system is HS 578T breast.
For assay [10], the system named is NCI/ADR-RES ovarian.
The test system of assay [11] is T-47D breast.
Assay [12] deals with BT-549 breast.
For assay [13], the system named is MDA-MB-435 melanoma.
Assay [14] relates to SW-620 colon.
Assay [15] has as its system MCF7 breast.
In assay [16] the test system is HCT-116 colon.
The test system of assay [17] is HCC-2998 colon.
The subject of assay [18] is KM12 colon.
Assay [19] relates to MDA-MB-468 breast.

With `CC1=NN(C2=NC(=O)C(CC(=O)Nc3ccccc3C(F)(F)F)S2)C(c2ccc(N(C)C)cc2)C1` (configuration not stated), the growth in [1] was 16.5%; in assay [2] it was 25.3%; in assay [3] it was 52.6%; in assay [4], 86%; in [5], 47.5%; in assay [6], 80.6%. For the same molecule, the growth is 59.2% in assay [7]; 44.9% in assay [8]; 43.8% in [9]; 62.7% in assay [10]; 48% in assay [11]; 52.7% in assay [12]. Besides, the growth in [13] is -26.5% (active); in assay [14] it was 60.5%; in assay [15], 23.4%; in assay [16] it was 30.1%; in [17], 66.2%; in [18], 39%. In addition, the growth in assay [19] is 3.34% (active).

As to `O=C1c2cccc3c(N4CCN(c5ccccc5)CC4)ccc(c23)C(=O)N1c1cccc(-c2nn(-c3ccccc3)cc2-c2nc3ccccc3s2)c1`, the growth in [1] is 90.9%; in assay [2], 95.9%; in assay [3] it was 106%; in assay [4] it was 108%; in assay [5], 99.9%; in assay [6], 97.6%. The growth is 73.9% in assay [7]; 98% in assay [8]; 102% in assay [9]; 98.3% in assay [10]; 114% in assay [11]; 126% in assay [12]. Moreover, the growth is 106% in [13]; 98% in [14]; 81.2% in assay [15]; 101% in assay [16]; 115% in [17]; 104% in assay [18]. The growth in assay [19] was 96.9%.

For `CCOc1ccccc1NC(=O)N/C(N)=N/c1nc2ccccc2s1`, the growth in assay [1] is 5.36% (active); in assay [2], 0.173% (active); in assay [3] it was -15.2% (active); in [4], 16.9%; in assay [5], 33.9%; in [6], 9.18% (active). Further, the growth in assay [7] is 22.7%; in [8] it was -10.7% (active); in assay [9] it was 60.8%; in assay [10] it was -14.1% (active); in assay [11] it was 41.5%; in [12], 23.1%. In addition, the growth in assay [13] was -21.6% (active); in assay [14], 25.5%; in [15], 11%; in [16], -5.6% (active); in assay [17] it was 13.1%; in assay [18], -0.458% (active). In addition, in assay [19], the growth was -11.4% (active).

Regarding `O=C1Nc2ccccc2/C1=C/C(=O)c1cc2ccccc2oc1=O`, the growth in assay [1] is 56.8%; in [2], 95.9%; in [3], 109%; in assay [4] it was 112%; in assay [5], 104%; in assay [6] it was 91.9%. Further, the growth in [7] is 98.3%; in assay [8], 55.9%; in assay [9] it was 105%; in assay [10], 107%; in assay [11] it was 83.2%; in assay [12], 111%. Further, the growth is 110% in [13]; 2.06% (active) in [14]; 53.3% in assay [15]; 66% in assay [16]; 140% in assay [17]; 95.9% in assay [18]. Also, the growth in assay [19] was 54.4%.

In the case of `NCCCCn1c(SCCc2c[nH]c3ccccc23)nnc1-c1ccc2ccccc2n1`, the growth is -19.7% (active) in [1]; -50.3% (active) in assay [2]; -9.11% (active) in assay [3]; 26% in [4]; -11.1% (active) in assay [5]; 22.3% in [6]. The growth in [7] was 3.95% (active); in [8], 10.4%; in assay [9], -25.4% (active); in assay [10] it was 62.3%; in assay [11], -63.4% (active); in assay [12], 54.5%. Also, the growth in [13] is -75% (active); in assay [14] it was -73.1% (active); in assay [15], -88.8% (active); in assay [16], -94.1% (active); in assay [17] it was -90.2% (active); in [18] it was 13.1%. Further, in assay [19], the growth is -87.1% (active).

As for `O=C(CSc1nnc(-c2ccc(-c3nc4ccccc4[nH]3)cc2)o1)Nc1ccc(Br)cc1`, the growth is 5.23% (active) in assay [1]; 7.82% (active) in assay [2]; 4.46% (active) in [3]; 44.7% in [4]; 54.3% in assay [5]; 79% in assay [6]. The growth in [7] is 35.8%; in assay [8] it was 34.2%; in [9], 57.2%; in [10] it was 21.5%; in assay [11], 32.8%; in [12] it was 37.1%. In addition, the growth in [13] is 18.3%; in [14], -47% (active); in assay [15] it was 9.69% (active); in assay [16], 10.3%; in [17], 71.2%; in [18], 21.7%. For the same molecule, in assay [19], the growth was 67.3%.

As to `CC(Nc1ncnc2ccc(-c3ccc4oc(N)nc4c3)cc12)c1ccccc1` (configuration not stated), the growth is -53.7% (active) in assay [1]; -17.9% (active) in [2]; -40.7% (active) in [3]; 25.4% in assay [4]; -85.8% (active) in [5]; -22.2% (active) in assay [6]. Also, the growth is -77.5% (active) in assay [7]; -19.5% (active) in [8]; -31.7% (active) in [9]; -18.7% (active) in assay [10]; -74.3% (active) in assay [11]; -21.6% (active) in assay [12]. The growth in [13] is 13%; in [14], -66.6% (active); in assay [15] it was -73.1% (active); in assay [16], -64.7% (active); in [17] it was 41.5%; in [18], 23.6%. In [19], the growth is -78.4% (active).

Turning to `C[C@@H]1[C@H]2C[C@@H](C[C@H]1NCc1nc3ccccc3n1C1CCCCCC1)C2(C)C`, the growth in assay [1] was 15.4%; in [2], 27.6%; in assay [3] it was 75.1%; in [4] it was 85.9%; in assay [5] it was 72.4%; in [6], 90.4%. Moreover, the growth in assay [7] is 75.8%; in assay [8], 64.5%; in assay [9], 80.2%; in assay [10] it was 25.9%; in [11], 48%; in assay [12], 72.8%. The growth in [13] is 73.6%; in assay [14], 49.6%; in assay [15] it was 28.1%; in assay [16] it was 23.4%; in assay [17], 37.6%; in [18] it was 68.6%. Further, the growth in assay [19] was 2.05% (active).
